This is one part of a sample in which hits are shown more often than they occur.
mHTT CaM bind – inhibitors of human mutant huntingtin-calmodulin interaction; P42858; AlphaScreen His-mHTT/GST-CaM binding, luminescence; inhibition, % at 15 µM; 190,000 tested, 3.6% active; AID 1671202;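 also: 0% = both proteins with DMSO and 100% = one protein alone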
Pf apPOL inh – Pf-apPOL DNA polymerase inhibition. Recombinant Pf-apPOL, molecular beacon fluorescence, 1.5 h. inhibition, % at 10 µM. 210,000 tested, 0.25% active
Starred values were filed as active, the others as inactive; ! = not active in a repeat. Rule as the data show it: active = inhibition above about 50%; inactive = the rest.

Screening Cc1noc(-c2nn(C)c3c2CN(C(=O)c2ccc(Cl)cc2)CC3)n1 returned mHTT CaM bind -4 and Pf apPOL inh -2.
`CN1CCN(CC(=O)N2CCCC2=O)CC1` gave mHTT CaM bind -6.
For CC1C(=NO)C(C)C(c2ccc(N(C)C)cc2)NC1c1ccc(N(C)C)cc1 (stereo unspecified) the results were mHTT CaM bind 76* and Pf apPOL inh -11.
For CC(C)(C)c1ccc(OCC(O)CN)cc1 (stereo unspecified) the results were mHTT CaM bind -2 and Pf apPOL inh -10.
Screening O=C(NCc1cccs1)C1c2ccccc2CCN1C(=O)C1CC1 (stereo unspecified) returned mHTT CaM bind 0 and Pf apPOL inh -6.
For Cc1ccc(-c2nc(C(=O)Nc3ccc(F)cc3)cs2)n1C the results were mHTT CaM bind 58* and Pf apPOL inh 2.
Screening O=C(c1ccc(F)c(F)c1)N1CCCCC1CCN1CCOCC1 (stereo unspecified) returned mHTT CaM bind 5 and Pf apPOL inh -3.
For Cc1ccc(Cn2c(=O)[nH]c3ccccc32)cc1 the results were mHTT CaM bind -2 and Pf apPOL inh 2.
Screening CCOC(=O)Cc1csc(NC(=O)Cc2csc(NC(=O)Nc3ccccc3)n2)n1 returned mHTT CaM bind -4 and Pf apPOL inh 5.
`CN(C)c1cccc(C(=O)N2CCC(CCOCc3ccc(F)cc3)CC2)c1` gave mHTT CaM bind 60* and Pf apPOL inh -5.
Screening O=C(NCCc1ccc(Cl)cc1)c1nc2ccccc2[nH]1 returned mHTT CaM bind 2 and Pf apPOL inh 5.
CN(CC(=O)N1N=C(c2ccc(F)cc2)CC1c1ccc(F)cc1)C(=O)C1CCC1 (stereo unspecified) was read as mHTT CaM bind 43 and Pf apPOL inh -5.
Screening CC(=O)N1CCc2sc(S(=O)(=O)N3CCN(c4ccccc4)CC3)cc2C1 returned mHTT CaM bind 12 and Pf apPOL inh -3.
For COc1ccc(Nc2nc(-c3ccc(Cl)c(Cl)c3)cs2)cc1 the results were mHTT CaM bind 40 and Pf apPOL inh -6.
Screening COc1ccc(-c2nc3cc(C)ccn3c2NC(=O)C(C)Cl)cc1OC (stereo unspecified) returned mHTT CaM bind 25 and Pf apPOL inh 13.
Screening CC(C)c1ccc(N2CCN(C(=O)c3cccc(F)c3)C(C)C2=O)cc1 (stereo unspecified) returned mHTT CaM bind 10 and Pf apPOL inh -3.
COc1ccc(Cl)cc1S(=O)(=O)N1CCC(c2noc(-c3ccccc3)n2)CC1 was read as mHTT CaM bind -5 and Pf apPOL inh -3.
CSc1nc2c(c(Nc3ccc(N(C)C)cc3)n1)CCC2 was read as mHTT CaM bind 57* and Pf apPOL inh -1.
Screening CCN(C)C(=O)c1ccccc1N1CCC(NC(=O)OC)CC1 returned mHTT CaM bind 14 and Pf apPOL inh -113.
`Oc1ccccc1C1=NNC(c2ccc(Br)cc2)C1` (stereo unspecified) gave mHTT CaM bind 57* and Pf apPOL inh -3.
`CC(C)c1ccc(C(=O)Nc2nnc3ccccn23)cc1` gave mHTT CaM bind 65* and Pf apPOL inh -3.
Cc1ccn(CC(C)NC(=O)c2cn3ccccc3n2)n1 (stereo unspecified) was read as mHTT CaM bind -1 and Pf apPOL inh -9.
For Cc1cccc2c(C3CCN(C(=O)c4ccccc4OC(F)(F)F)CC3)c[nH]c12 the results were mHTT CaM bind 100* and Pf apPOL inh -7.
COc1ccc(C)cc1N1CCN(C(=O)C(C)C)C(C)C1=O (stereo unspecified) was read as mHTT CaM bind -2 and Pf apPOL inh -3.
For CCCCc1ccc(C2C(C#N)=C(N)SC(N)=C2C#N)s1 the results were mHTT CaM bind 55* and Pf apPOL inh -1.
`COc1ncccc1CNC(=O)c1cccc2[nH]ccc12` gave mHTT CaM bind -5 and Pf apPOL inh 2.
For Cc1cc(I)cc2c1NC(c1ccc(F)cc1)C1CC=CC21 (stereo unspecified) the results were mHTT CaM bind 54* and Pf apPOL inh 0.
`CC(=O)N1CCc2cc(N3CC(C(=O)Nc4ccc(F)cc4C)CC3=O)ccc21` (stereo unspecified) gave mHTT CaM bind -6 and Pf apPOL inh 0.
`COc1ccc(CN2C[C@H](Cc3ccccc3)[C@@H](CC(=O)Nc3ccccc3)C2=O)cc1` gave mHTT CaM bind 68* and Pf apPOL inh -7.
`O=C(/C=C/c1cccc([N+](=O)[O-])c1)Nc1ccccn1` gave mHTT CaM bind 2 and Pf apPOL inh -4.
`NC(=O)C1CCN(c2nc3ccc(-c4ccsc4)nc3s2)CC1` gave mHTT CaM bind 4 and Pf apPOL inh 0.
O=C(Nc1nnc2ccccn12)c1ccc(F)cc1 was read as mHTT CaM bind 24 and Pf apPOL inh -8.
Nc1ccccc1SC(C(=O)Nc1cc(Cl)c(Cl)cc1Cl)c1ccccc1 (stereo unspecified) was read as Pf apPOL inh -3.
`O=C(CSc1nnnn1-c1ccc(F)c(Cl)c1)N1CCCCC1` gave mHTT CaM bind -5 and Pf apPOL inh -7.
Screening CCOc1cc(/C=C2/SC(=Nc3ccccc3)NC2=O)ccc1O returned mHTT CaM bind 45 and Pf apPOL inh -14.
COc1ccc(C=C2Oc3c(ccc4c3CN(Cc3ccco3)CO4)C2=O)c(OC)c1 was read as mHTT CaM bind 68* and Pf apPOL inh -17.
`CC(C)C1C(=O)N(Cc2cn(CCC3OCCO3)nn2)CCS(=O)(=O)N1Cc1ccc(-c2ccccc2Cl)cc1` (stereo unspecified) gave mHTT CaM bind 66* and Pf apPOL inh -1.
CCCCn1c(-c2ccc(S(=O)(=O)N3CCOCC3)cc2)csc1=Nc1ccccc1 was read as mHTT CaM bind 12 and Pf apPOL inh -5.
For COc1ccc(OCC(O)CN2CCN(c3ccc(OC)cc3)CC2)cc1 (stereo unspecified) the results were mHTT CaM bind 2 and Pf apPOL inh 0.
`CCN(CC)CCC(c1ccc(N(C)C)cc1)c1c(OC)cc(OC)c2c(-c3ccccc3)cc(=O)oc12` (stereo unspecified) gave mHTT CaM bind 100* and Pf apPOL inh -6.
For O=C(CN1CCC2(CC1)N=C(c1cccc(F)c1)C(=O)N2)NCc1ccccc1Cl the results were mHTT CaM bind 9 and Pf apPOL inh 4.
For Cc1noc(C)c1CC(=O)N1CCCn2cc(-c3ccccc3F)nc21 the results were mHTT CaM bind 4 and Pf apPOL inh 0.
Screening NNC(=O)C(O)C(O)C(O)C(O)CO (stereo unspecified) returned Pf apPOL inh 0.
O=C(Cc1ccccc1)Nc1ccc(NC(=O)c2ccccc2)c(Br)c1 was read as mHTT CaM bind -4 and Pf apPOL inh -4.
`COc1ccc([N+](=O)[O-])cc1C1Oc2ccccc2C2CC(c3cccs3)=NN21` (stereo unspecified) gave mHTT CaM bind 28 and Pf apPOL inh 0.
For Cc1cccc(C(=O)N2CCC(=O)N([C@H](COCc3ccccc3)Cc3ccccc3)CC2)c1 the results were mHTT CaM bind 65*! and Pf apPOL inh -6.

Bioassay records deposited in PubChem BioAssay by University of Kansas High Throughput Screening Laboratory.
